In PubChem BioAssay (EPA / NIEHS):
Inconclusive results are not listed. Active and inactive are the calls of the source. Rule for the calls, unless noted: active = hit-call score of the fitted dose curve at least 0.9, where 1 is the maximum; inconclusive = response in the unintended direction; inactive = score below 0.9.

biological target: Nuclear receptor subfamily 1 group I member 3 (Homo sapiens) (UniProt Q14994); assay: ATG_CAR_TRANS: Attagene TRANS-FACTORIAL HepG2 Assay for human Constitutive Androstane Receptor (CAR) (AID 2282969); conditions: HepG2 Attagene TRANS-FACTORIAL CAR reporter;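 note: activators raise reporter mRNA above DMSO so AC50 marks induction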
Outline: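 Transiently transfected HepG2, multiplex TRANS reporters (CAR-Gal4 chimera driving GAL4-UAS reporter). 24 h dosing. Readout: reporter transcript by RT-PCR + capillary electrophoresis, fluorescence intensity; positive direction vs DMSO.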

Sequence of Nuclear receptor subfamily 1 group I member 3 (Homo sapiens) (Q14994 whole entry, looked up, the tested form may be a part): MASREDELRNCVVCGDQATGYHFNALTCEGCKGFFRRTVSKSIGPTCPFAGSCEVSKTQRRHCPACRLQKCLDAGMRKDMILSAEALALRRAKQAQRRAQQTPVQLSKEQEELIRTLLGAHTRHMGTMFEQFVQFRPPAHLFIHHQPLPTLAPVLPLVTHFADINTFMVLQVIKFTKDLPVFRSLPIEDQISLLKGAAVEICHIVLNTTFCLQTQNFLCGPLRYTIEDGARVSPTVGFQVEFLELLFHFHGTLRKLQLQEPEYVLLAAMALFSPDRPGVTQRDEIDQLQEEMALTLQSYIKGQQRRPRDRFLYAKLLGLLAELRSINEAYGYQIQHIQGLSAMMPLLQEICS

Structure (SMILES) | outcome | AC50
OCCOc1cccc(OCCO)c1 | inactive | –
O=C1OC2(c3cc(Br)c(O)c(Br)c3Oc3c2cc(Br)c(O)c3Br)c2c(Cl)c(Cl)c(Cl)c(Cl)c21 | inactive | –
CCCCc1ccc(N)cc1 | inactive | –
O=C1c2ccccc2C(=O)N1SC1CCCCC1 | inactive | –
CC(C)c1ccc(C(C)C)cc1 | inactive | –
NCCNCCN | inactive | –
Nc1ccc(F)c([N+](=O)[O-])c1 | inactive | –
Nc1cccc(S(=O)(=O)c2cccc(N)c2)c1 | inactive | –
C=C(C)C(=O)Nc1ccc(Cl)c(Cl)c1 | inactive | –
COc1ccc(OC)c(OC)c1 | inactive | –
Clc1sc(Cl)c(Cl)c1Cl | inactive | –
COC(=O)OC | inactive | –
NNc1nc(-c2ccc(N)cc2)cs1 | inactive | –
Cc1ccccc1C=O | inactive | –
CC(C)(C)c1n[nH]c(=S)n(N)c1=O | inactive | –
O=P(c1ccccc1)(c1ccccc1)c1ccccc1 | inactive | –
CCCC(=O)OCCC(C)CCC=C(C)C (centres undefined) | inactive | –
CC(C)(C)NC(N)=O | inactive | –
O=C(O)COCCN1CCN(C(c2ccccc2)c2ccc(Cl)cc2)CC1 (centres undefined) | inactive | –

Structure (SMILES) | outcome | AC50
CCC(O)CO (centres undefined) | inactive | –
CCc1c(C)cc(N)c(CC)c1N | inactive | –
CN(C)CCCN | inactive | –
O=C(O)c1cccc(C(F)(F)F)c1 | inactive | –
Cc1ccc(Nc2ccc(O)c3c2C(=O)c2ccccc2C3=O)cc1 | inactive | –
Cc1ccc(C=O)s1 | inactive | –
C=CC(C)(CCC=C(C)C)OC=O (centres undefined) | inactive | –
CC(=O)OCCC(C)CC(C)(C)C (centres undefined) | inactive | –
CCCCCCCCCOC(C)=O | inactive | –
CC1=CCC2C(C1)C2(C)C (centres undefined) | inactive | –
Cc1ccc2sc3cccc(C)c3c2c1 | inactive | –
CCCCCC(=O)OCCc1ccccc1 | inactive | –
O=Nc1ccc(Nc2ccccc2)cc1 | – | 26.7 µM (active)
CC(C)c1cccc(O)c1 | inactive | –
NC(=O)c1ccccc1Cl | inactive | –
COC(=O)c1ccc(C)cc1 | inactive | –
CNC[C@H](O)c1cccc(O)c1 | inactive | –
CCOC(=S)SSC(=S)OCC | inactive | –
COC(=O)Cc1cccc2ccccc12 | inactive | –

biological target: Estrogen receptor (Homo sapiens) (UniProt P03372); assay: ATG_ERa_TRANS: Attagene TRANS-FACTORIAL HepG2 Assay for human Estrogen Receptor alpha (ERa) (AID 2282970); conditions: HepG2 Attagene TRANS ERa GAL4 reporter, mRNA
Outline: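 Liver-derived HepG2 cells expressing chimeric nuclear receptor-Gal4 proteins from transient transfection were exposed for 24 hours. Gain of reporter mRNA signal versus DMSO, read by capillary electrophoresis of FAM-labelled PCR products, was recorded.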

Sequence of Estrogen receptor (Homo sapiens) (P03372 whole entry, looked up, the tested form may be a part): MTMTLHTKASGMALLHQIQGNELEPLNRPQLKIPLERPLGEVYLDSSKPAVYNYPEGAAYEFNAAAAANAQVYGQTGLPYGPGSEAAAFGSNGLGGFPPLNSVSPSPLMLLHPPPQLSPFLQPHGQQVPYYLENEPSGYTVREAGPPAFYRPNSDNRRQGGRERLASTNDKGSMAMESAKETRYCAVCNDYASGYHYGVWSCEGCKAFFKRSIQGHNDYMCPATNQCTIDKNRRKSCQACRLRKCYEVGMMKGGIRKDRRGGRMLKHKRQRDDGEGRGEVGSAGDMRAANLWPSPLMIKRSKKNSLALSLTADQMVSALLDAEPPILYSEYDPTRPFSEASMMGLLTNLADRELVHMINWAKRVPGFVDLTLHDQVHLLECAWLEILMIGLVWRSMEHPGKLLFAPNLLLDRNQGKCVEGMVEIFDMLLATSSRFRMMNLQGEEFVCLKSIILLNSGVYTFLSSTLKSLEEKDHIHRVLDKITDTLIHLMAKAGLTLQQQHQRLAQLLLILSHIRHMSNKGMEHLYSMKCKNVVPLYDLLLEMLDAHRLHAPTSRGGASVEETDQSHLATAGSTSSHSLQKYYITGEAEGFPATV

Structure (SMILES) | outcome | AC50
O=C1OC2(c3cc(Br)c(O)c(Br)c3Oc3c2cc(Br)c(O)c3Br)c2c(Cl)c(Cl)c(Cl)c(Cl)c21 | inactive | –
CCCCc1ccc(N)cc1 | – | 12.8 µM (active)
O=C1c2ccccc2C(=O)N1SC1CCCCC1 | – | 46 µM (active)
CC(C)c1ccc(C(C)C)cc1 | inactive | –
Nc1ccc(F)c([N+](=O)[O-])c1 | inactive | –
Nc1cccc(S(=O)(=O)c2cccc(N)c2)c1 | inactive | –
C=C(C)C(=O)Nc1ccc(Cl)c(Cl)c1 | inactive | –
COc1ccc(OC)c(OC)c1 | inactive | –
Clc1sc(Cl)c(Cl)c1Cl | inactive | –
NNc1nc(-c2ccc(N)cc2)cs1 | inactive | –
Cc1ccccc1C=O | inactive | –
CC(C)(C)c1n[nH]c(=S)n(N)c1=O | inactive | –
O=P(c1ccccc1)(c1ccccc1)c1ccccc1 | inactive | –
CC(C)(C)NC(N)=O | inactive | –
O=C(O)COCCN1CCN(C(c2ccccc2)c2ccc(Cl)cc2)CC1 (centres undefined) | inactive | –
CCC(O)CO (centres undefined) | inactive | –

Structure (SMILES) | outcome | AC50
CCc1c(C)cc(N)c(CC)c1N | inactive | –
CN(C)CCCN | inactive | –
O=C(O)c1cccc(C(F)(F)F)c1 | inactive | –
Cc1ccc(Nc2ccc(O)c3c2C(=O)c2ccccc2C3=O)cc1 | inactive | –
C=CC(C)(CCC=C(C)C)OC=O (centres undefined) | inactive | –
CC(=O)OCCC(C)CC(C)(C)C (centres undefined) | inactive | –
CCCCCCCCCOC(C)=O | inactive | –
CC1=CCC2C(C1)C2(C)C (centres undefined) | – | 77.3 µM (active)
Cc1ccc2sc3cccc(C)c3c2c1 | inactive | –
CCCCCC(=O)OCCc1ccccc1 | inactive | –
O=Nc1ccc(Nc2ccccc2)cc1 | – | 34.9 µM (active)
CC(C)c1cccc(O)c1 | – | 71.2 µM (active)
NC(=O)c1ccccc1Cl | inactive | –
COC(=O)c1ccc(C)cc1 | inactive | –
CCOC(=S)SSC(=S)OCC | inactive | –
COC(=O)Cc1cccc2ccccc12 | inactive | –

biological target: Steroid hormone receptor ERR1 (Homo sapiens) (UniProt P11474); assay: ATG_ERRa_TRANS: Attagene TRANS-FACTORIAL HepG2 Assay for human Estrogen-Related Receptor alpha (ERRa) (AID 2282971); conditions: HepG2 Attagene TRANS reporter, ERRa transactivation
Outline: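 Reporter transcript induction was quantified by RT-PCR and capillary electrophoresis of FAM-labelled, HpaI-cut products after 24 h treatment of HepG2 cells carrying transiently transfected GAL4-UAS reporter units and an exogenous ERRa-Gal4 fusion; activity scored as increase over DMSO.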

Sequence of Steroid hormone receptor ERR1 (Homo sapiens) (P11474 whole entry, looked up, the tested form may be a part): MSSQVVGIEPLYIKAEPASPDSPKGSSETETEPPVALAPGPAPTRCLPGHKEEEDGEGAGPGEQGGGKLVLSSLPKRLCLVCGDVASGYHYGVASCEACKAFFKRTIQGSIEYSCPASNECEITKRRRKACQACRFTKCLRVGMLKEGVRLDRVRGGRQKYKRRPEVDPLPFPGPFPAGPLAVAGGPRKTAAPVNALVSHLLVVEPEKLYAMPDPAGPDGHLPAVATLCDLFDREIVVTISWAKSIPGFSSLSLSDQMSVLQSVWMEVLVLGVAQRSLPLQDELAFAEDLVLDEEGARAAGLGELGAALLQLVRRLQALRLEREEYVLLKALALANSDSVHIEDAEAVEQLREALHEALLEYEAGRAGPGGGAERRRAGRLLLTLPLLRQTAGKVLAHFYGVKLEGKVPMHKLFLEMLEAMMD

Structure (SMILES) | outcome
OCCOc1cccc(OCCO)c1 | inactive
O=C1OC2(c3cc(Br)c(O)c(Br)c3Oc3c2cc(Br)c(O)c3Br)c2c(Cl)c(Cl)c(Cl)c(Cl)c21 | inactive
NCCNCCN | inactive
Nc1cccc(S(=O)(=O)c2cccc(N)c2)c1 | inactive
COC(=O)OC | inactive
CC(C)(C)c1n[nH]c(=S)n(N)c1=O | inactive
CCCC(=O)OCCC(C)CCC=C(C)C (centres undefined) | inactive
CCc1c(C)cc(N)c(CC)c1N | inactive
Cc1ccc(C=O)s1 | inactive
C=CC(C)(CCC=C(C)C)OC=O (centres undefined) | inactive
CCCCCC(=O)OCCc1ccccc1 | inactive
CC(C)c1cccc(O)c1 | inactive
NC(=O)c1ccccc1Cl | inactive
CNC[C@H](O)c1cccc(O)c1 | inactive

biological target: X-box-binding protein 1 (Homo sapiens) (UniProt P17861); assay: ATG_Xbp1_CIS: Attagene CIS-FACTORIAL HepG2 Assay for human X-box Binding Protein 1 (XBP1) (AID 2282972; active = hit-call score of the fitted dose curve at least 0.9, where 1 is the maximum; inactive = score below 0.9); conditions: HepG2 XBP1 cis-element reporter, Attagene multiplex; actives raise or lower the signal
Outline: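 Reporter transcripts were quantified by RT-PCR with fluorescent primer extension and capillary electrophoresis after 24 h chemical exposure. Cells: transiently transfected HepG2 carrying cis-regulated reporter constructs; data fitted bidirectionally relative to DMSO.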

Sequence of X-box-binding protein 1 (Homo sapiens) (P17861 whole entry, looked up): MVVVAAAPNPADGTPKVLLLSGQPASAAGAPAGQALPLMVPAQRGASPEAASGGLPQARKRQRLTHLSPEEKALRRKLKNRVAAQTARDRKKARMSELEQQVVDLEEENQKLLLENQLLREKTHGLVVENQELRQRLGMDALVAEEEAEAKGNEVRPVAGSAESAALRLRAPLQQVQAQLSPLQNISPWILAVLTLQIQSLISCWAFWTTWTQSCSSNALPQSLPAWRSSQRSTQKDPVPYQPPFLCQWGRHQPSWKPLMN

Structure (SMILES) | outcome | AC50
OCCOc1cccc(OCCO)c1 | inactive | –
O=C1OC2(c3cc(Br)c(O)c(Br)c3Oc3c2cc(Br)c(O)c3Br)c2c(Cl)c(Cl)c(Cl)c(Cl)c21 | inactive | –
CCCCc1ccc(N)cc1 | inactive | –
O=C1c2ccccc2C(=O)N1SC1CCCCC1 | – | 26.5 µM (active)
CC(C)c1ccc(C(C)C)cc1 | inactive | –
NCCNCCN | inactive | –
Nc1ccc(F)c([N+](=O)[O-])c1 | inactive | –
Nc1cccc(S(=O)(=O)c2cccc(N)c2)c1 | inactive | –
C=C(C)C(=O)Nc1ccc(Cl)c(Cl)c1 | inactive | –
COc1ccc(OC)c(OC)c1 | inactive | –
Clc1sc(Cl)c(Cl)c1Cl | inactive | –
COC(=O)OC | inactive | –
NNc1nc(-c2ccc(N)cc2)cs1 | inactive | –
CC(C)(C)c1n[nH]c(=S)n(N)c1=O | inactive | –
O=P(c1ccccc1)(c1ccccc1)c1ccccc1 | inactive | –
CCCC(=O)OCCC(C)CCC=C(C)C (centres undefined) | inactive | –
CC(C)(C)NC(N)=O | inactive | –
CCC(O)CO (centres undefined) | inactive | –

Structure (SMILES) | outcome | AC50
CCc1c(C)cc(N)c(CC)c1N | inactive | –
CN(C)CCCN | inactive | –
O=C(O)c1cccc(C(F)(F)F)c1 | inactive | –
Cc1ccc(Nc2ccc(O)c3c2C(=O)c2ccccc2C3=O)cc1 | inactive | –
Cc1ccc(C=O)s1 | inactive | –
CC(=O)OCCC(C)CC(C)(C)C (centres undefined) | inactive | –
CCCCCCCCCOC(C)=O | inactive | –
CC1=CCC2C(C1)C2(C)C (centres undefined) | inactive | –
Cc1ccc2sc3cccc(C)c3c2c1 | inactive | –
CCCCCC(=O)OCCc1ccccc1 | inactive | –
O=Nc1ccc(Nc2ccccc2)cc1 | inactive | –
CC(C)c1cccc(O)c1 | inactive | –
NC(=O)c1ccccc1Cl | – | 62.6 µM (active)
COC(=O)c1ccc(C)cc1 | inactive | –
CNC[C@H](O)c1cccc(O)c1 | inactive | –
CCOC(=S)SSC(=S)OCC | inactive | –
COC(=O)Cc1cccc2ccccc12 | inactive | –
